Screening data from PubChem BioAssay.
Sampled rows, rich in hits. Any-hit rate of the full collection: about 2.3%.
M1 antag = human M1 muscarinic receptor antagonists, primary screen, CHO-K1 cells, Fluo-8 calcium fluorescence, 1536-well. Muscarinic acetylcholine receptor M1 (Homo sapiens), P11229. CHO-K1 hM1, ACh EC80 antagonist. inhibition, % at 3 µM. actives 1.3% (n = 360,000). AID 588852, 2011;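 active means percent inhibition above its own plate's cutoff, namely the mean of that plate's compound wells plus 3 SD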;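 further: peak over basal fluorescence ratio during 140 s after agonist addition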
Target sequence (P11229 whole entry, looked up): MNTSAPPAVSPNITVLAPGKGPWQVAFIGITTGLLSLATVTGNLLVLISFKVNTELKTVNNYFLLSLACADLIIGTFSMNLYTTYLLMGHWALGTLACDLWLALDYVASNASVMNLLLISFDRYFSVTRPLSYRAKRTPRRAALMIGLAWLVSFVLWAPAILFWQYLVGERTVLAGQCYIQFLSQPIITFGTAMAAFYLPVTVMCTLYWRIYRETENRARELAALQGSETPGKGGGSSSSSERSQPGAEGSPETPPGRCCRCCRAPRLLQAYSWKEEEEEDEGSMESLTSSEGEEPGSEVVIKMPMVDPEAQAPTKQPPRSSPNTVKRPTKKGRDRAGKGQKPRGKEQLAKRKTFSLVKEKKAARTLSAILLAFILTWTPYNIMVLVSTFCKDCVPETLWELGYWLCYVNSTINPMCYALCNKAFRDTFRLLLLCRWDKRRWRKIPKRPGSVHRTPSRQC
CHO-K1 Ca PAM = nonselective calcium activators in parental CHO-K1 cells, primary screen, counter-screen for M1 PAM project, cell-based, Fluo-8 calcium fluorescence, full deck, 1536-well; ATP EC20; 0% at ATP EC20, 100% at ATP max; activation, % at 3 µM; actives 0.02% (n = 360,000); AID 602247, 2012;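 active means activation above the run cutoff, the mean activation of all test compounds plus 3 SD, cut at about 40% in these data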;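 further: peak over basal fluorescence ratio in a 140 s read after ATP addition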
M1 ag parental = counter-screen for M1 agonists: effect in parental CHO-K1 cells; Fluo-8 calcium fluorescence; scaled to maximal ATP response, vehicle zero; actives 0.48% (n = 360,000); activation, % at 3 µM; in the data active means activation above about 15%;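 further: untransfected CHO-K1 host cells lacking M1 receptor as counterscreen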
CHO-K1 Ca antag = counter-screen for M1 antagonists: effect in parental CHO-K1 cells. ATP-induced calcium, Fluo-8 fluorescence. inhibition, % at 3 µM. actives 0.6% (n = 360,000). AID 602250;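 active means inhibition above a per-plate cutoff, the plate's mean sample inhibition plus 3 SD, cut at about 24% in these data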
M1 PAM = human M1 muscarinic receptor positive allosteric modulators, primary screen, CHO-K1 cells, Fluo-8 calcium fluorescence, 1536-well; activation, % at 3 µM; CHO-K1 hM1, ACh EC20; 0% = ACh EC20, 100% = maximal ACh; Muscarinic acetylcholine receptor M1 (Homo sapiens), P11229; actives 0.088% (n = 360,000); in the data active means activation above about 19%, passing the limit was not always enough
M1 ag = human M1 muscarinic receptor agonists, primary screen, Fluo-8 calcium fluorescence, CHO-K1 cells, HTS | AID 588814, 2011 | activation, % at 3 µM | actives 0.33% (n = 360,000) | Muscarinic acetylcholine receptor M1 (Homo sapiens), P11229 | CHO-K1 hM1, agonist mode; 0% DMSO, 100% acetylcholine EC100;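 active means activation above the run's mean compound activation plus 3 SD, cut at about 16% in these data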;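 further: peak over basal fluorescence ratio within a 140 s kinetic read after compound addition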
A number is an active result; i = inactive; nt = no result shown.

SMILES | M1 antag | CHO-K1 Ca PAM | M1 ag parental | CHO-K1 Ca antag | M1 PAM | M1 ag
O=C(Cn1cc([N+](=O)[O-])ccc1=O)NC1CCCCC1 | i | i | i | i | i | i
Cc1sc2ncnc(N3CCC(C(=O)NNC(=O)COc4ccc(Cl)cc4)CC3)c2c1C | i | i | i | i | i | i
CCOc1ccc(CN(C)C(=O)c2ccc(S(=O)(=O)N(C)c3ccccc3OC)cc2)cc1 | i | i | i | i | i | i
COc1cccc(C2c3[nH]c4ccccc4c3CCN2Cc2cnc(C)s2)c1OC (stereo not given) | 35 | i | i | i | i | i
Cc1ccccc1NC(=O)COc1coc(CN2CCN(c3ccccc3)CC2)cc1=O | i | i | i | i | i | i
COCCCN1C(=O)C(CC(=O)NCCCCc2ccccc2)CC(C(=O)N(C(C)C)C(C)C)=C1C (stereo not given) | i | i | i | i | i | i
O=C(Oc1cccc(Nc2ncnc3ccccc23)c1)c1ccccc1Cl | 25 | i | i | 25 | i | i
CCOC(=O)c1ccc(NC(=O)c2ccc(C)c(S(=O)(=O)N3CCOCC3)c2)cc1 | 51 | i | i | 30 | i | i
COc1cccc(NC(=O)c2ccc(CN3CCN(c4ccccc4)CC3)cc2)c1 | 20.5 | i | i | i | i | i
O=C(NC1CCCN(Cc2ccc(Cl)cc2)C1)c1ccoc1 (stereo not given) | i | i | i | i | i | i
CCCCN1CC(N2CCN(CCO)CC2)CS1(=O)=O (stereo not given) | i | i | i | i | i | 20.0
CCN(CC(=O)Nc1c(F)cccc1F)C(=O)CCNS(=O)(=O)c1ccccc1C(F)(F)F | i | i | i | i | i | i
OC(COc1ccccc1)CN1CCN(C(c2ccccc2)c2ccccc2)CC1 (stereo not given) | i | i | i | i | i | i
Cc1ccc(C(=O)N2CCN(c3ccc(NC(=S)NC(=O)Cc4ccccc4)cc3)CC2)cc1 | i | i | 21 | 24 | i | i
c1ccc(Oc2cc(-n3cncn3)ncn2)cc1 | i | i | i | i | i | i
COc1ccccc1NC(=O)C1CCN(S(=O)(=O)c2ccc3c(c2)NC(=O)CO3)CC1 | i | i | i | i | i | i
c1ccc(COc2ccc(OCCN3CCCC3)cc2)cc1 | i | i | i | i | i | i
Cc1nnc(SCC(=O)N2CCN(c3ccccc3)CC2)n(N)c1=O | i | i | i | i | i | i
O=C1CN(C(=O)COC(=O)c2oc3ccccc3c2COc2ccccc2)c2ccccc2N1 | i | i | i | i | i | i
COc1ccc(CC(=O)Nc2cccc(-c3nnc(-c4ccccc4)o3)c2)cc1OC | 29.5 | i | i | i | i | i
Cc1ccc(C(C)C)c(OCCN(C)C)c1 | 57.1 | i | i | i | i | i
c1ccc(OCCOCCN2CCN(C(c3ccccc3)c3ccccc3)CC2)cc1 | 100 | i | i | i | i | i
COC(=O)c1ccc(C[n+]2ccccc2)cc1 | i | i | i | 23.9 | i | i
CN(C(=O)COn1nnc2ccc(Cl)cc21)C1CCS(=O)(=O)C1 (stereo not given) | i | i | i | i | i | i
COc1ccc(C(=O)Nc2ccc3c(c2)Cc2ccccc2-3)cc1 | i | i | i | 24.1 | i | i
SMILES | M1 antag | CHO-K1 Ca PAM | M1 ag parental | CHO-K1 Ca antag | M1 PAM | M1 ag
CCOc1ccc2c(c1)sc(N)[n+]2Cc1cc(C)cc2cccnc12 | 69.6 | i | i | i | i | i
COc1ccccc1OCC(=O)Nc1cccc(-c2nnc(-c3ccco3)o2)c1 | 24.5 | i | i | i | i | i
CC(=O)Nc1cc(-c2cccc(C(=O)NCCN(C)C)c2)cn2c(-c3ccc(C(C)=O)cc3)cnc12 | i | i | i | i | i | i
CN(C)C(CNS(=O)(=O)c1ccc(Cl)cc1F)c1ccco1 (stereo not given) | i | i | i | i | i | i
CCC1CCCCN1CCCNC(=O)c1ccc2c(c1)N(Cc1ccc(F)cc1)C(=O)c1ccccc1S2=O (stereo not given) | 71.1 | i | i | i | i | i
Cc1ccccc1C(=O)NCC(=O)N1CCN(C/C=C/c2ccccc2)CC1 | 33 | i | i | i | i | 23
Cc1ccc(NC(=O)C2CCN(S(=O)(=O)c3cc([N+](=O)[O-])ccc3Cl)CC2)nc1 | 41.6 | i | i | i | i | i
COc1ccc(S(=O)(=O)N2CCC(N3CCN(Cc4ccccc4)CC3)CC2)cc1 | 84 | i | i | i | i | i
Cc1nc2c(o1)CCc1ccccc1C2N1CCN(C)CC1 (stereo not given) | 99 | i | i | i | i | i
O=C(N/N=C/c1cccnc1)c1ccc(CN2c3cccc4cccc(c34)S2(=O)=O)cc1 | i | i | i | i | i | i
Cc1ccc(C(=O)N2CCSC2=S)cc1 | i | i | i | 26 | i | i
Cc1cc(C)cc(NC(=S)N2C3CCCC2CC(NC(=O)C2CC2)C3)c1 (stereo not given) | 27 | i | i | i | i | i
COC(=O)C1C2CCC(C2)C1C(=O)OCC(=O)c1ccc(C)cc1 (stereo not given) | i | i | i | 27.0 | i | i
Cc1ccc(S(=O)(=O)n2cnc3cc([N+](=O)[O-])ccc32)cc1C | i | i | i | i | i | i
Cc1cccc(S(=O)(=O)NC(=O)C2(C)CCN2C(=O)Cc2ccc(Cl)cc2Cl)c1 (stereo not given) | i | i | i | i | i | i
FC(F)(F)c1nnc2c(Sc3ccc(Cl)cc3)nc3ccccc3n12 | i | i | i | 38.7 | i | i
CCCOc1ccc(C(C(=O)OCCN(CC)CC)c2ccccc2)cc1 (stereo not given) | 98.1 | i | i | i | i | i
O=C(CCN1CCCCC1=O)NC1CCCc2c1cnn2-c1ccccc1F (stereo not given) | i | i | i | i | i | i
CC(=O)c1ccc(NC(=O)c2ccc(C)c(S(=O)(=O)N3CCOCC3)c2)cc1 | i | i | i | i | i | i
COCCNC(=O)c1ccc(N2CC3CC(C2)c2cccc(=O)n2C3)c(NC(=O)c2ccccc2Br)c1 (stereo not given) | i | i | i | i | i | 22
COc1cccc(NS(=O)(=O)c2ccc3c(c2)CCN3C(C)=O)c1 | i | i | i | i | i | i
Cc1cc(OCC(=O)Nc2ccc(S(=O)(=O)N3CCN(C)CC3)cc2)ccc1Br | i | i | 18.2 | i | i | i
COc1ccc(CC(=O)N2CCC(CCC(=O)Nc3ccccc3)CC2)cc1 | i | i | i | 24 | i | i
